We go through 20 molecules from PubChem BioAssay.

SMILES strings stand for the structures. Unmarked numbers belong to inactive results. For some of these results: Potency and affinity values are given separately. Calls of active or inactive are those of the source. Unless noted, no rule for the calls is given here.

Assay [1] can be described thus: antimalarial activity against Dd2 strain (AID 2302;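 active = growth inhibition above 50% at the single 2 µM test dose, taken to imply half-maximal potency below 2 µM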;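 also: 0% = DMSO untreated growth and 100% = chloroquine plus artemisinin killed control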). To be noted: P. falciparum Dd2 in RBCs, LDH growth readout, 72 h; at 2 µM; hits give high values.
Assay [2] in a line: HepG2 cytotoxicity, primary screen, cytotoxicity control for P. falciparum antimalarial project, cell-based, ATP luminescence (AID 2303;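 active = inhibition above 50%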;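 also: 0% = DMSO wells and 100% = digitonin-killed cells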). The conditions noted are these: HepG2 viability, 24-48 h, at 10 µM, hits give high values.
Assay [3] addresses L-lactate dehydrogenase (Plasmodium falciparum (isolate CDC / Honduras)) (UniProt Q27743). Description: PfLDH activity inhibition – cell lysate, 3D7 strain, counter-screen for P. falciparum growth inhibition project (AID 2304).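 Also: 0% = vehicle and 100% = reference inhibitor.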 To be noted: P. falciparum 3D7 crude extract, LDH APAD/NBT absorbance; at 2 µM; hits give high values. (Counterscreens check selectivity or assay interference.)

Assay [4] in a line: inhibition of 3D7 malaria parasite growth – strain 3D7 (AID 2306).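 Also: 0% = DMSO wells and 100% = chloroquine plus artemisinin control wells.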 To be noted: P. falciparum 3D7 erythrocytic growth, LDH absorbance, 72 h; at 2 µM; hits give high values.
In assay [5] the target is Calcium-dependent protein kinase 1 (Plasmodium falciparum (isolate 3D7)) (UniProt P62344). Kind of assay: PfCDPK1 kinase inhibitors, biochemical, TCAMS library (AID 1159585; cut-off not given, nearly all actives have IC50 up to about 0.98 µM;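 also: inhibitors leave more ATP so luminescence rises with inhibition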). To be noted: recombinant PfCDPK1, Kinase-Glo ATP depletion luminescence. (In general: Kinase-Glo measures the ATP left after a reaction by luminescence.)
Assay [6] has as its target Plasmodium falciparum protein kinase 6 (PK6, PF3D7_1337100) (UniProt Q8IDW1). Description: PfPK6 kinase inhibitors, biochemical, TCAMS library (AID 1159586). The conditions noted are these: recombinant PfPK6, Kinase-Glo ATP depletion luminescence.
For assay [7], the target named is Protein kinase 7 (PK7), Plasmodium falciparum 3D7 (PF3D7_0213400) (UniProt Q7YTF7). Kind of assay: inhibition of Plasmodium PK7 catalytic activity – biochemical, TCAMS antimalarial set, Kinase-Glo luminescence (AID 1159587). To be noted: recombinant PfPK7, Kinase-Glo ATP depletion luminescence.
Assay [8] deals with Calcium-dependent protein kinase 4 (Plasmodium falciparum (isolate 3D7)) (UniProt Q8IBS5). Description: PfCDPK4 kinase inhibitors, biochemical, TCAMS library (AID 1159588; cut-off not given, nearly all actives have IC50 up to about 0.91 µM). The conditions noted are these: recombinant PfCDPK4, Kinase-Glo ATP depletion luminescence.
Sequence of Calcium-dependent protein kinase 4 (Plasmodium falciparum (isolate 3D7)) (Q8IBS5 whole entry, looked up): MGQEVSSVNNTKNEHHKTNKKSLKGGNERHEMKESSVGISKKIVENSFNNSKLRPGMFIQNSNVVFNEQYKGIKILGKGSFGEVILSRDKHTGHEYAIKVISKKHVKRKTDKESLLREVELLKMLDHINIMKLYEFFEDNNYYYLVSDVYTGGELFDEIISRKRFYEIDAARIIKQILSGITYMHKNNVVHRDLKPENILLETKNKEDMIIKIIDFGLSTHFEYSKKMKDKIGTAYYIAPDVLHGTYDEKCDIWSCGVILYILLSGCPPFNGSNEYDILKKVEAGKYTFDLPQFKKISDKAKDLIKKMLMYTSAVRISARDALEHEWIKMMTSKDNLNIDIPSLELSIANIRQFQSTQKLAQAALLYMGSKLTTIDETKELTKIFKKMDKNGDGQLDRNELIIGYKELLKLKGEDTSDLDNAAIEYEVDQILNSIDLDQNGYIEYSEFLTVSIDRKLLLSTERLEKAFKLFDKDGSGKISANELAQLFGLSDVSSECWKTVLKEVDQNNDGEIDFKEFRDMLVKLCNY

Sequence of Plasmodium falciparum protein kinase 6 (PK6, PF3D7_1337100) (Q8IDW1 1-305): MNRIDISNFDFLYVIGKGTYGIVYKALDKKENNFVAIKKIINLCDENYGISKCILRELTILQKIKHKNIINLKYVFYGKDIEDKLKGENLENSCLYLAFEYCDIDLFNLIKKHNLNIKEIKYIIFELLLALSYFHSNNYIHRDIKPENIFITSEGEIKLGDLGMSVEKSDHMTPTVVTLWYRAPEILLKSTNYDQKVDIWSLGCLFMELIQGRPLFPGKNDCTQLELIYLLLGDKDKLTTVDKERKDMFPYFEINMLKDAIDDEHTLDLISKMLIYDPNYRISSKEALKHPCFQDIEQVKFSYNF
Sequence of Calcium-dependent protein kinase 1 (Plasmodium falciparum (isolate 3D7)) (P62344 whole entry, looked up): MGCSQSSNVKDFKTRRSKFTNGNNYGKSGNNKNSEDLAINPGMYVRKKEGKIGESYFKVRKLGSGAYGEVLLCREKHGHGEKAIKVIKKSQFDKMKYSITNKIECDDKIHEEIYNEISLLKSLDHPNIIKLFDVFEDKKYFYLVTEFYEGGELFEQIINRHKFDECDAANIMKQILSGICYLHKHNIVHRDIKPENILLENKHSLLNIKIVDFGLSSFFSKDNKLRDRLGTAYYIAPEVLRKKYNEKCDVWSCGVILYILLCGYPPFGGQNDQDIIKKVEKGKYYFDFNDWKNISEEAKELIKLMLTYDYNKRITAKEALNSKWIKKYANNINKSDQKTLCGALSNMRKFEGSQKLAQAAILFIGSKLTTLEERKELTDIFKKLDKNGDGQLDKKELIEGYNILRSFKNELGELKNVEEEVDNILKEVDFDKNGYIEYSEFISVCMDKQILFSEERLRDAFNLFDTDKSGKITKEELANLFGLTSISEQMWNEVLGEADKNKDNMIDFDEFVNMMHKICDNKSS
Sequence of Protein kinase 7 (PK7), Plasmodium falciparum 3D7 (PF3D7_0213400) (Q7YTF7 1-343): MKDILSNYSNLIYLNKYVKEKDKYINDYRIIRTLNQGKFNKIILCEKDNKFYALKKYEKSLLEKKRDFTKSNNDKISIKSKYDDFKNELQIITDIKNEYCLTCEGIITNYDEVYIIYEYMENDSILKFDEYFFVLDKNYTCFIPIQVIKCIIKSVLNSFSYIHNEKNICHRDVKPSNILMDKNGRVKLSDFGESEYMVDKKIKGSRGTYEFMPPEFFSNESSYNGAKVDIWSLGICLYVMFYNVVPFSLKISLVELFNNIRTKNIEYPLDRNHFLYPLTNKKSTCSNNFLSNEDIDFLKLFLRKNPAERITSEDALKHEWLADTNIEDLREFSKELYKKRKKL
Sequence of L-lactate dehydrogenase (Plasmodium falciparum (isolate CDC / Honduras)) (Q27743 whole entry, looked up): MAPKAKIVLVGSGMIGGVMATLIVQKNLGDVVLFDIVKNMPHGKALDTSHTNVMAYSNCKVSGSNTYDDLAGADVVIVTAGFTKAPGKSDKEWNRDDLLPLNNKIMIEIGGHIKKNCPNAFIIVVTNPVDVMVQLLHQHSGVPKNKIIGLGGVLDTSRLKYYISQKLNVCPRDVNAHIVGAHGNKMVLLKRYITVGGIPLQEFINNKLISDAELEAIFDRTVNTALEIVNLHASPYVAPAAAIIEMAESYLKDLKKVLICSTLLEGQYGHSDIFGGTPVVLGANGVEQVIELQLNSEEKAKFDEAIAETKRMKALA

Take `CCOC(=O)c1cn(CC)c2cc(N3CCCCCC3)c(F)cc2c1=O`: the growth inhibition in assay [1] is 89% (active); in assay [4], 94% (active). Also, the inhibition (commonly the relative decrease from the control value, in per cent) in assay [2] was -2%; in assay [3] it was 3%. The result in assay [5], in assay [6], in assay [7] and in assay [8] was inactive.
Turning to `CCC(C)c1ccc(NC(=O)C(C)c2ccc([N+](=O)[O-])cc2)cc1` (stereo not given), the figures for the growth inhibition in assay [1] and in assay [4] were 100% (active) and 101% (active), respectively. Further, the inhibition in assay [2] was 14%; in assay [3], -3%. Further, the outcome in assay [5], in assay [6], in assay [7] and in assay [8] was inactive.
As to `O=C(Nc1ccc2nc3n(c(=O)c2c1)CCCCC3)C(=O)N1CCC(Cc2ccccc2)CC1`, the growth inhibition is 70% (active) in assay [1] and 91% (active) in assay [4]. Also, the results for the inhibition in assay [2] and in assay [3] were 12% and 0%, respectively. Also, the result in assay [5], in assay [6], in assay [7] and in assay [8] was inactive.
Consider `O=C(NCC1CC1)C1CCN(C(c2ccccc2)c2nc3ccccc3s2)CC1` (stereo not given), for which the growth inhibition in assay [1] is 49%; in assay [4] it was 92% (active). The inhibition was -3% in assay [2] and 8% in assay [3]. Further, the outcome in assay [5], in assay [6], in assay [7] and in assay [8] was inactive.
As to `Cc1nn(C)cc1C(C)Nc1nncc(-c2ccc(C(F)(F)F)cc2)n1` (stereo not given), the growth inhibition in assay [1] was 99% (active); in assay [4], 100% (active). Further, the inhibition is -3% in assay [2] and -5% in assay [3]. The result in assay [5], in assay [6], in assay [7] and in assay [8] was inactive.
With `CC(C)CNCc1cccc(-c2ccccc2CNC2CCN(Cc3ccccc3)CC2)c1`, the results for the growth inhibition in assay [1] and in assay [4] were 39% and 100% (active), respectively. Also, the inhibition in assay [2] is 25%; in assay [3], -6%. Also, the outcome in assay [5], in assay [6], in assay [7] and in assay [8] was inactive.
`CC(C)c1cccc(OCC2CCN(c3ccc(C(=O)Nc4ccccc4)cn3)CC2)c1`: the growth inhibition in assay [1] is 90% (active); in assay [4] it was 95% (active). The inhibition in assay [2] is 9%; in assay [3], 4%. Also, the outcome in assay [5], in assay [6], in assay [7] and in assay [8] was inactive.
With `COc1ccc(C(=O)Nc2ccc3oc(-c4ccc(C(F)(F)F)cc4)cc3c2)cc1CCCN(C)C`, the growth inhibition is 27% in assay [1] and 98% (active) in assay [4]. The inhibition is 98% (active) in assay [2] and -1% in assay [3]. Moreover, the result in assay [5], in assay [6], in assay [7] and in assay [8] was inactive.
Consider `CCOP(=O)(OCC)c1ccc(OC)c(-c2ccc[nH]2)c1`, for which the growth inhibition in assay [1] was 10%; in assay [4], 95% (active). In addition, the inhibition in assay [2] was -13%; in assay [3], -2%. For the same molecule, the outcome in assay [5], in assay [6], in assay [7] and in assay [8] was inactive.
In the case of `O=S(=O)(NCCN1CCCC1)c1cccc(-c2cccc(CNCc3ccsc3)c2)c1`, the growth inhibition was 55% (active) in assay [1] and 101% (active) in assay [4]. In addition, the inhibition in assay [2] is 69% (active); in assay [3], 6%. The result in assay [5], in assay [6], in assay [7] and in assay [8] was inactive.
For the molecule `O=C(CCCCCNC(=O)c1ccc(O)c(-c2ccc(Cl)c(Cl)c2)c1)NCCc1ccc(Cl)c(Cl)c1`, the growth inhibition in assay [1] is 20%; in assay [4] it was 97% (active). The inhibition in assay [2] was 57% (active); in assay [3], -6%. Besides, the outcome in assay [5], in assay [6], in assay [7] and in assay [8] was inactive.
Turning to `O=C(Nc1ccc(Br)cc1)N1CCC(n2c(-c3ccccc3)nc3cccnc32)CC1`, the values for the growth inhibition in assay [1] and in assay [4] were 86% (active) and 90% (active), respectively. Also, the inhibition was 36% in assay [2] and 0% in assay [3]. In addition, the result in assay [5], in assay [6], in assay [7] and in assay [8] was inactive.
On to `CCOc1ccc(C(C)NC(=O)c2cc(Cl)ccc2OC)cc1OCC` (stereo not given), for which the growth inhibition in assay [1] is 99% (active); in assay [4], 101% (active). The inhibition was -1% in assay [2] and -2% in assay [3]. Besides, the outcome in assay [5], in assay [6], in assay [7] and in assay [8] was inactive.
Turning to `Clc1cc(Nc2ccnc3ccc(Br)cc23)ccc1Oc1ccc2ccccc2c1Cl`, the growth inhibition is 93% (active) in assay [1] and 100% (active) in assay [4]. The inhibition in assay [2] is 5%; in assay [3], -5%. Besides, the outcome in assay [5], in assay [6], in assay [7] and in assay [8] was inactive.
For the molecule `Nc1cc2c(C3CCN(CC4CCN(C(=O)/C=C/c5ccc(Cl)c(Cl)c5)CC4)CC3)c[nH]c2cn1`, the growth inhibition in assay [1] was 94% (active); in assay [4], 101% (active). For the same molecule, the figures for the inhibition in assay [2] and in assay [3] were 0% and -3%, respectively. Also, the outcome in assay [5], in assay [6], in assay [7] and in assay [8] was inactive.
Regarding `CCCCNc1ccc(C(=O)NC2CCN(C[C@H](O)c3ccnc4ccc(OC)cc34)CC2)cc1`, the growth inhibition is 64% (active) in assay [1] and 90% (active) in assay [4]. Also, the inhibition in assay [2] is 12%; in assay [3] it was -8%. Also, the outcome in assay [5], in assay [6], in assay [7] and in assay [8] was inactive.
As for `COc1cc2c(cc1OC)CN(c1cc(N)c3cc(OC)c(OC)cc3n1)CC2`, the growth inhibition is 99% (active) in assay [1] and 100% (active) in assay [4]. For the same molecule, the inhibition in assay [2] is 23%; in assay [3], -3%. The result in assay [5], in assay [6], in assay [7] and in assay [8] was inactive.
In the case of `O=C(/C=C/c1c(Cl)cccc1Cl)NC1CCC(CN2CCC(Cc3cc4ccccc4[nH]3)CC2)CC1` (stereo not given), the growth inhibition in assay [1] is 17%; in assay [4] it was 91% (active). The inhibition was 97% (active) in assay [2] and -1% in assay [3]. Besides, the outcome in assay [5], in assay [6], in assay [7] and in assay [8] was inactive.
Take `CO/C(=C\C=C\c1cc2cc(Cl)c(Cl)cc2[nH]1)C(=O)NCCCN1CCCC[C@@H]1C`: the growth inhibition in assay [1] was 83% (active); in assay [4], 99% (active). Further, the inhibition in assay [2] is 33%; in assay [3], 1%. Moreover, the outcome in assay [5], in assay [6], in assay [7] and in assay [8] was inactive.
Turning to `CS(=O)(=O)c1ccc2c(c1)CCN(CCC1CCC(NC(=O)C(=Cc3cccc(C#N)c3)c3ccc(-c4ccccc4)cc3)CC1)CC2` (stereo not given), the figures for the growth inhibition in assay [1] and in assay [4] were 13% and 99% (active), respectively. Further, the inhibition in assay [2] is 24%; in assay [3] it was -6%. The result in assay [5], in assay [6], in assay [7] and in assay [8] was inactive.
